Several values for one entry are separate records, joined by “and”; a condition that tells them apart may be missing. Equal entries are not always repeated. A number with no mark means an inactive call. Inconclusive results are not listed. A call without a number means that no potency is given here. Activity calls are given as the source filed them. Unless noted, the call rests on the fitted dose curve; in most records, active means well fitted curve in the direction sought with a large enough effect in the repeat runs; inconclusive means weak or mixed curves; inactive means no such curve, though single readings can be large; an effect the other way counts as inactive or inconclusive.
Key:
[1] = target: Thyrotropin-releasing hormone receptor (Homo sapiens) (UniProt P34981); assay: qHTS assay to identify small molecule agonists of the thyrotropin-releasing hormone receptor (TRHR) signaling pathway (AID 1346891; calls by dose curve;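 further: HEK293 cells expressing TRHR with calcium dye readout; series mostly up to about 58 µM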)
How it was run: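 HEK293/TRHR cells, 1500 per well, 18 h 37 °C; Ca dye 2 h 37 °C; pin-tool compound addition (agonist mode); kinetic fluorescence 3 min, 1 s reads; 15 concentrations, triplicate.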

[2] = Human pregnane X receptor (PXR) small molecule agonists, qHTS cell viability counter screen (AID 1346977); further: nearly all actives have a fitted effect of over 50% in size
How it was run: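 Fluorescence read-out (CellTiter-Fluor) of viability in PXR-Luc HepG2 cells, multiplexed with the luciferase agonist read. Compounds in DMSO added after 5hr plating; 24hr total exposure at 37C, 5% CO2.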

[3] = Caspase-3/7 induction in HepG2 cells by small molecules, qHTS assay (AID 1346978); further: nearly all actives have a fitted effect of over 15% in size
How it was run: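 Caspase-3/7 induction was measured by Caspase-Glo 3/7 luminescence (30 min, room temperature) after a 17 hr compound exposure of wild-type HepG2 cells seeded at 2,000 per well and pre-incubated 5 hr.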

[4] = Caspase-3/7 induction in CHO-K1 cells by small molecules, qHTS assay (AID 1346980); further: nearly all actives have a fitted effect of over 15% in size
How it was run: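 Luminescent Caspase-Glo 3/7 read (30min, room temperature) quantified apoptosis induction. Cells were wild-type CHO-K1, treated with compound for 17hr at 37 C and 5% CO2.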

[5] = target: Cytochrome P450 2D6 (Homo sapiens) (UniProt P10635); assay: Cytochrome P450 Family 2 Subfamily D Member 6 (CYP2D6) small molecule antagonists: luciferase reporter qHTS assay (AID 1671196); further: nearly all actives have a fitted effect of over 50% in size; further: potency means the concentration at half of the fitted maximal effect
How it was run: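 Test chemicals meet CYP2D6 plus proluciferin substrate (10 min, RT); NADPH regenerating solution then drives turnover for 1 h. Detection reagent halts the reaction; luminescence measured after 20 min.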

[6] = target: Cytochrome P450 2C19 (Homo sapiens) (UniProt P33261); assay: Cytochrome P450 Family 2 Subfamily C Member 19 (CYP2C19) small molecule antagonists: luciferase reporter qHTS assay (AID 1671197); further: nearly all actives have a fitted effect of over 65% in size; further: potency means the concentration at half of the fitted maximal effect
How it was run: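 Inhibition of CYP2C19 was scored from loss of luminescence in a P450-Glo proluciferin substrate assay, NADPH-started and run 1 h at 37C, with ketoconazole as positive control.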

[7] = target: Cytochrome P450 2C9 (Homo sapiens) (UniProt P11712); assay: Cytochrome P450 Family 2 Subfamily C Member 9 (CYP2C9) small molecule antagonists: luciferase reporter qHTS assay (AID 1671198); further: nearly all actives have a fitted effect of over 50% in size; further: potency means the concentration at half of the fitted maximal effect
How it was run: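 Enzyme-substrate mix preincubated with compound 10 min at room temperature; reaction started with NADPH regeneration solution, 1 h 37C. Luminescent luciferin product read after 20 min detection reagent.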

[8] = target: Cytochrome P450 1A2 (Homo sapiens) (UniProt P05177); assay: Cytochrome P450 Family 1 Subfamily A Member 2 (CYP1A2) small molecule antagonists: luciferase reporter qHTS assay (AID 1671199); further: nearly all actives have a fitted effect of over 50% in size; further: potency means the concentration at half of the fitted maximal effect
How it was run: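 Steps: enzyme-substrate mix dispensed; test compounds and furafylline control pinned in; 10 min room temperature; NADPH regeneration solution added, 1 h; reaction stopped with luciferin detection reagent; luminescence read after 20 min.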

[9] = target: Voltage-gated inwardly rectifying potassium channel KCNH2 (Homo sapiens) (UniProt Q12809); assay: Human Ether-a-go-go-Related Gene (hERG) channel small molecule antagonists: fluorescence cell-based qHTS assay (AID 1671200); further: nearly all actives have a fitted effect of over 50% in size; further: potency means the concentration at half of the fitted maximal effect
How it was run: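 Read-out: thallium influx as a surrogate for potassium, tracked as fluorescence (480 nm ex/540 nm em) every second for 2 min after Stimulus Buffer addition in dye-loaded hERG-U2OS cells.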

[10] = target: Cytochrome P450 3A4 (Homo sapiens) (UniProt P08684); assay: Cytochrome P450 Family 3 Subfamily A Member 4 (CYP3A4) small molecule antagonists: luciferase reporter qHTS assay (AID 1671201); further: nearly all actives have a fitted effect of over 50% in size; further: potency means the concentration at half of the fitted maximal effect
How it was run: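 Luminescent readout (RLU) proportional to CYP3A4 activity, from luciferin generated off a proluciferin substrate. Enzyme–substrate mix plus compound 10 min at room temp, NADPH regeneration 1 h, detection reagent 20 min.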

[11] = Caspase-3/7 induction in HepG2 cells by small molecules, qHTS cell viability counter screen (AID 1346981); further: series mostly up to about 92 µM; nearly all actives have a fitted effect of over 30% in size
How it was run: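 In this quantitative HTS counter screen, compounds delivered in DMSO were left on unmodified HepG2 cells for 16 hr at 37 C. Viability was then determined fluorometrically with CellTiter-Fluor, in parallel with caspase-3/7 induction in the same wells.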

[12] = target: Nuclear receptor subfamily 1 group I member 2 (Homo sapiens) (UniProt O75469); assay: Human pregnane X receptor (PXR) small molecule agonists, qHTS assay (AID 1346982); further: nearly all actives have a fitted effect of over 35% in size; further: potency means the concentration at half of the fitted maximal effect
How it was run: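 Reporter HepG2 cells expressing PXR-Luc are cultured in charcoal-stripped FBS (5%), treated with compounds for 24 hr at 37 C, and assayed by ONE-Glo luminescence after 30 min at room temperature.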

[13] = Caspase-3/7 induction in CHO-K1 cells by small molecules, qHTS cell viability counter screen (AID 1346979); further: nearly all actives have a fitted effect of over 35% in size; further: potency means the concentration at half of the fitted maximal effect
How it was run: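 CHO-K1 wt, 1,500 cells/well; 5hr pre-incubation 37C/5% CO2; compound pin transfer (DMSO); 16hr exposure; CellTiter-Fluor added, 1hr, fluorescence read.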

[14] = target: Nuclear receptor subfamily 1 group I member 2 (Rattus norvegicus) (UniProt Q9R1A7); assay: Rat pregnane X receptor (rPXR) activation by small molecules, qHTS assay (AID 1346983); settings: rPXR luciferase reporter cells, One-Glo luminescence, 24 h; max activation: active compounds read high; further: nearly all actives have a fitted effect of over 20% in size
How it was run: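 Luminescent readout (One-Glo luciferase, 30 min room temperature) followed 24 hr compound treatment at 37 C of rPXR cells plated 2,000 per well and preincubated 5hr; qHTS format with compounds delivered in DMSO.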

[15] = target: Nuclear receptor subfamily 1 group I member 2 (Homo sapiens) (UniProt O75469); assay: CYP3A4 induction through human pregnane X receptor (PXR) by small molecules, qHTS assay (AID 1346984); further: nearly all actives have a fitted effect of over 40% in size
How it was run: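 Induction measured in HepG2-based DPX-2 cells co-expressing human PXR and a CYP3A4 promoter-driven luciferase. After a 24-hour compound exposure, cells received CYP3A4 luciferin substrate at 3uM final for 3 hours, and light output was then recorded.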

[16] = target: Nuclear receptor subfamily 1 group I member 2 (Homo sapiens) (UniProt O75469); assay: Human pregnane X receptor (PXR) activation by small molecules, qHTS assay (AID 1346985); further: nearly all actives have a fitted effect of over 40% in size
How it was run: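 DPX-2 cells (HepG2 co-transfected with a PXR response element and a CYP3A4-promoter luciferase construct) were seeded at 2,000 per well, rested 5 hr at 37C, then exposed to DMSO-dissolved compounds for 24 hr. Activation was read as luciferase luminescence.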

Sequence of Cytochrome P450 2C9 (Homo sapiens) (P11712 whole entry, looked up): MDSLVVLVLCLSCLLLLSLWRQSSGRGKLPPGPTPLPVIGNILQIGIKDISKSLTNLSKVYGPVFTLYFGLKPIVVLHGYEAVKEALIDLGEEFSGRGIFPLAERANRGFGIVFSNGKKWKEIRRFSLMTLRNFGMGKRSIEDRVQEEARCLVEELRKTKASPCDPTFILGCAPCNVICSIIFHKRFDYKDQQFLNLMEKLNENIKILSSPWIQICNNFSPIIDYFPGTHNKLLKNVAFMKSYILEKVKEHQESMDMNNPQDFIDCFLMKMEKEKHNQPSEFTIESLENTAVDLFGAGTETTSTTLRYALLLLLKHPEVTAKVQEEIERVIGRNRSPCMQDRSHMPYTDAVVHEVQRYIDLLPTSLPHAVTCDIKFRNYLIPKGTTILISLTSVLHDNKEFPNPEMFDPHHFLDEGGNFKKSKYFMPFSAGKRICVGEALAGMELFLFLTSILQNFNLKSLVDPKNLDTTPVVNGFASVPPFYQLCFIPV
Sequence of Nuclear receptor subfamily 1 group I member 2 (Homo sapiens) (O75469 whole entry, looked up): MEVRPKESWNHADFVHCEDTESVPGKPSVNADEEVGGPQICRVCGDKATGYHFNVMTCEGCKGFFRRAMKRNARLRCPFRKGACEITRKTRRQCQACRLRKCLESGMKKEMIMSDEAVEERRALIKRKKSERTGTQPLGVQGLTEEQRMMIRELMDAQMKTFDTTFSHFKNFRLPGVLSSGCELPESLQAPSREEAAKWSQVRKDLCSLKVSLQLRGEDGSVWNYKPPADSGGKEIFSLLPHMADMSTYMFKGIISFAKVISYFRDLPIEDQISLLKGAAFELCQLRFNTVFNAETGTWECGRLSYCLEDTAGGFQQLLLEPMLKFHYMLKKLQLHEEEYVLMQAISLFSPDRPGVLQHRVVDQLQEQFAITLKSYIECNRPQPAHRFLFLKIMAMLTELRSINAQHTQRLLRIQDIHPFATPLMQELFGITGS
Sequence of Cytochrome P450 3A4 (Homo sapiens) (P08684 whole entry, looked up): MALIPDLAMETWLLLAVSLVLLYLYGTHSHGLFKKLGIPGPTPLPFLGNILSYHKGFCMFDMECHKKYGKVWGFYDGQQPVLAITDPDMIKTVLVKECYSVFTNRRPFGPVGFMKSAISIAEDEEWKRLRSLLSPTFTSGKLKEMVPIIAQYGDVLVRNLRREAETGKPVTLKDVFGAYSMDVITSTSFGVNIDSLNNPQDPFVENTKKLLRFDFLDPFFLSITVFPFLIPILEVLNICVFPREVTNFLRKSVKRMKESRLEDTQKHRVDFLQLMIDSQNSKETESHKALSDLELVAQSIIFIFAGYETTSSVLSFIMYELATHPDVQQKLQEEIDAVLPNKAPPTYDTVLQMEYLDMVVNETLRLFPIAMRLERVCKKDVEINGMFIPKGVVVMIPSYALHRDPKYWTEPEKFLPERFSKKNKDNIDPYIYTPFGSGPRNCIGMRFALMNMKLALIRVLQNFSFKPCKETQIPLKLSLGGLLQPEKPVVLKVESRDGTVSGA
Sequence of Cytochrome P450 2C19 (Homo sapiens) (P33261 whole entry, looked up): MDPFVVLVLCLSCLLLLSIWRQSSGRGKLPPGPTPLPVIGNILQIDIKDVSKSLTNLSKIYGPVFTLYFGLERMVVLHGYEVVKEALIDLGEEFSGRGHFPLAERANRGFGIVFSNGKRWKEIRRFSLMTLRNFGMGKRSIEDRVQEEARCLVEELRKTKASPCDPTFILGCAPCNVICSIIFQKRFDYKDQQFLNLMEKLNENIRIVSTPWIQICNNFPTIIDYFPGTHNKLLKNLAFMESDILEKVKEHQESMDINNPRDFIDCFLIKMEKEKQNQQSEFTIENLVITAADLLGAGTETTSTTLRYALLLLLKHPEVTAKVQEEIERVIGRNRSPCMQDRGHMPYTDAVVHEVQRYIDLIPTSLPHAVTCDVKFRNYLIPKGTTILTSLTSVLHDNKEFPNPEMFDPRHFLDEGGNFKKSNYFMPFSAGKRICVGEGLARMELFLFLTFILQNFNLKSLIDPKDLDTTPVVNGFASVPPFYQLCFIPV
Sequence of Thyrotropin-releasing hormone receptor (Homo sapiens) (P34981 whole entry, looked up): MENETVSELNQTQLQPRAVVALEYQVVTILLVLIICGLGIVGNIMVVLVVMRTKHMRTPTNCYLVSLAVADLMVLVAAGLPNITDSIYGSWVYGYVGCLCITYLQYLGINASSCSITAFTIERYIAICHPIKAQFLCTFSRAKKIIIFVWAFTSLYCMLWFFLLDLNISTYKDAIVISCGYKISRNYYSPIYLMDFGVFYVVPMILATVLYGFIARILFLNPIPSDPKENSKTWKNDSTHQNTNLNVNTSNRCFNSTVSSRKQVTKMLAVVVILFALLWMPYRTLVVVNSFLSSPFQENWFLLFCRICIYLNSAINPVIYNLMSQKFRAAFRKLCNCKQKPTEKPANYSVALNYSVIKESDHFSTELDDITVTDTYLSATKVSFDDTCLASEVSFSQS
Sequence of Cytochrome P450 1A2 (Homo sapiens) (P05177 whole entry, looked up): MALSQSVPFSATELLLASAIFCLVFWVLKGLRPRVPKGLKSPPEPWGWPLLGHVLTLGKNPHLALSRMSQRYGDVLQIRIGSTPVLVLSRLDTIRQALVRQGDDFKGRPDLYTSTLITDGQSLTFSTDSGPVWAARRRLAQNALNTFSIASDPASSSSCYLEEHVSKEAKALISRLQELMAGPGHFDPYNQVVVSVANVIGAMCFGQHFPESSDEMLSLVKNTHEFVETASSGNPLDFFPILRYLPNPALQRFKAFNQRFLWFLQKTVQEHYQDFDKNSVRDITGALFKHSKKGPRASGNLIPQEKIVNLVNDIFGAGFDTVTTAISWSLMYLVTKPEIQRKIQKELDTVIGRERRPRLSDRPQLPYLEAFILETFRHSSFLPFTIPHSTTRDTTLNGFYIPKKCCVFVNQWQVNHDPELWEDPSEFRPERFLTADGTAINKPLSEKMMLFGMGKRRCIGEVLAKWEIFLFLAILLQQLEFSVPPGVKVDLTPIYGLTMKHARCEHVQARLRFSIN
Sequence of Cytochrome P450 2D6 (Homo sapiens) (P10635 whole entry, looked up): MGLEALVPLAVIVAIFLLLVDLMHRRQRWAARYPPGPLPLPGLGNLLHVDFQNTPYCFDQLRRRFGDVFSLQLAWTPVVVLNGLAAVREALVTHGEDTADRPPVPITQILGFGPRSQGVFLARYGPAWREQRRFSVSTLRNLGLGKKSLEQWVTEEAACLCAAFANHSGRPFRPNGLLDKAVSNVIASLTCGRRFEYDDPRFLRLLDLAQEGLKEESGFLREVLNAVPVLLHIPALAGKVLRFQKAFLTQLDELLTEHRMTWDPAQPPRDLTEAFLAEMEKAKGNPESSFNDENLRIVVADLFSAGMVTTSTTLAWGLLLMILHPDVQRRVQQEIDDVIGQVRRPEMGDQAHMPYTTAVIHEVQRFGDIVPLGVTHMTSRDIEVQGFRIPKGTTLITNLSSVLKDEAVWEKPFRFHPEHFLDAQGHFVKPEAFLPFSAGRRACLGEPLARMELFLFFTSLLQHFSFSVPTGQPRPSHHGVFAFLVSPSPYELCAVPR
Sequence of Voltage-gated inwardly rectifying potassium channel KCNH2 (Homo sapiens) (Q12809 whole entry, looked up): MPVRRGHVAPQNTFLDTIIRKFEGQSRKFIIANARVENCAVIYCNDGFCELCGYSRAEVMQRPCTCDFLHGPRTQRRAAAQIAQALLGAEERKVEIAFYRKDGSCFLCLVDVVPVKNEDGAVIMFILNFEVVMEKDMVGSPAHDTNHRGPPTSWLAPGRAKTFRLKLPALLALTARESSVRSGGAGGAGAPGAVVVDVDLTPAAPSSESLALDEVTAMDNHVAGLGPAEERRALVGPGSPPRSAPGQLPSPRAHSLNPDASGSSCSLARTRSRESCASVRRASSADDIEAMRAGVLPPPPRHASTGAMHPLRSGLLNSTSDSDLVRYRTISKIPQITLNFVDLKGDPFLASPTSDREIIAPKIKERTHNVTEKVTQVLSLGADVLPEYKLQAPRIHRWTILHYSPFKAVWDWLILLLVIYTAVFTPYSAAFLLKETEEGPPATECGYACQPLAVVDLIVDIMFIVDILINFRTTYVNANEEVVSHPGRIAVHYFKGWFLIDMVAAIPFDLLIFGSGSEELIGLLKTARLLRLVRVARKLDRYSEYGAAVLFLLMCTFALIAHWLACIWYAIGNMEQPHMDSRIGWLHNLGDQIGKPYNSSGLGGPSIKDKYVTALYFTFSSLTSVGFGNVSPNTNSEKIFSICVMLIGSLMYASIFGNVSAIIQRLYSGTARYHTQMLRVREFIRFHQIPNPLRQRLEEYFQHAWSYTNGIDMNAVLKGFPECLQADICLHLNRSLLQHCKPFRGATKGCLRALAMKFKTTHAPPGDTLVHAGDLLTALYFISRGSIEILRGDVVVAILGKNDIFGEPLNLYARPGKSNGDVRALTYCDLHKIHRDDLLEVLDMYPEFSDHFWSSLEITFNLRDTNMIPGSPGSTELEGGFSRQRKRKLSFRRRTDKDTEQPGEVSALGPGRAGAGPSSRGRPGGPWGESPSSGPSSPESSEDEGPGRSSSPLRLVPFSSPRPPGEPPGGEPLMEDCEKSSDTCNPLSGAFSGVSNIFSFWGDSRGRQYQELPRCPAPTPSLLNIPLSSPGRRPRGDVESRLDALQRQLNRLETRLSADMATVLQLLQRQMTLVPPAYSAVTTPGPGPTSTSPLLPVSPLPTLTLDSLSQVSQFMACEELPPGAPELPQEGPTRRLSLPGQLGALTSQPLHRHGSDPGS
Sequence of Nuclear receptor subfamily 1 group I member 2 (Rattus norvegicus) (Q9R1A7 whole entry, looked up): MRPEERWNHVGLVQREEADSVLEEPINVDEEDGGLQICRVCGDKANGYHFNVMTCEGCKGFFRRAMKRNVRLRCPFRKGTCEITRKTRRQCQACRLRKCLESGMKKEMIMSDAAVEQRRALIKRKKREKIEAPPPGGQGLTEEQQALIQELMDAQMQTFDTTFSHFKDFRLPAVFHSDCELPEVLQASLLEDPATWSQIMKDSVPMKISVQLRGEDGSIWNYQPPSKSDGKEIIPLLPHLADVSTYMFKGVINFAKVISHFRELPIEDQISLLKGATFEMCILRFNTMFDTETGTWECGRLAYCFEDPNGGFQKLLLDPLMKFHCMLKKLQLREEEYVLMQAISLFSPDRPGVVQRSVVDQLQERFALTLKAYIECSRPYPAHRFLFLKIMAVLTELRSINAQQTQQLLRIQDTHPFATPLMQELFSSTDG

## Cc1oc(C)c(C(=O)Nc2ccccc2)c1C
[1]
  Potency: inactive
[2]
  Potency: inactive
[3]
  Potency: inactive
[4]
  outcome: inactive
[5]
  Potency: 56.4 µM (active)
[6]
  Potency: 35.6 µM (active)
[7]
  Potency: 35.6 µM (active)
[8]
  Potency: 15.9 µM (active)
[9]
  Potency: inactive
[10]
  Potency: inactive

## O=C(CCC1CCN(Cc2ccccc2)CC1)c1ccc2c(c1)NCCCC2
[1]
  Potency: inactive
[3]
  Potency: inactive
[4]
  outcome: inactive
[11]
  Potency: inactive
[5]
  Potency: 8.71 µM (active)
[6]
  Potency: inactive
[7]
  Potency: inactive
[8]
  Potency: inactive
[9]
  Potency: 4.77 µM (active)
[10]
  Potency: inactive

## O=c1[nH]c2ccc(S(=O)CCN3CCC(Cc4ccc(F)cc4)CC3)cc2o1 (stereo not drawn)
[1]
  Potency: inactive
[3]
  Potency: inactive
[4]
  outcome: inactive
[12]
  Potency: inactive
[5]
  Potency: 35.6 µM (active)
[6]
  Potency: 56.4 µM (active)
[7]
  Potency: inactive
[8]
  Potency: inactive
[9]
  Potency: 4.36 µM (active)

## NC(=O)Cn1c(=O)cc(CCN2CCN(c3nccc4sccc34)CC2)c2ccc(F)cc21
[1]
  Potency: inactive
[3]
  Potency: inactive
[4]
  outcome: inactive
[12]
  Potency: inactive
[5]
  Potency: 35.6 µM (active)
[7]
  Potency: 63.3 µM (active)
[8]
  Potency: inactive
[9]
  Potency: inactive
[10]
  Potency: 5.64 µM (active)

## O=C(O)C(Cc1cc(I)c(O)c(I)c1)c1ccccc1 (stereo not drawn)
[2]
  Potency: inactive
[3]
  Potency: inactive
[13]
  Potency: inactive
[4]
  outcome: inactive
[11]
  Potency: inactive
[12]
  Potency: inactive
[14]
  max activation: -2.03%
[15]
  Potency: inactive
[16]
  Potency: inactive
[6]
  Potency: inactive
[7]
  Potency: 9.77 µM (active)
[8]
  Potency: 24.5 µM (active)
[9]
  Potency: inactive
[10]
  Potency: inactive

## COC(=O)CC(=O)C(C)(C)C
[2]
  Potency: inactive
[3]
  Potency: inactive
[13]
  Potency: inactive
[4]
  outcome: inactive
[11]
  Potency: inactive
[12]
  Potency: inactive
[6]
  Potency: inactive
[9]
  Potency: inactive
[10]
  Potency: inactive

## O=C(O)c1c(O)c(-c2ccccc2)nc2ccccc12
[2]
  Potency: inactive
[3]
  Potency: inactive
[13]
  Potency: inactive
[4]
  outcome: inactive
[11]
  Potency: inactive
[12]
  Potency: inactive
[5]
  Potency: inactive
[7]
  Potency: 30.9 µM (active)
[8]
  Potency: 17.4 µM (active)
[9]
  Potency: inactive
[10]
  Potency: inactive

## CC1C2CC(CC2C2CCCC(O)C2)C1(C)C (stereo not drawn)
[1]
  Potency: inactive
[13]
  Potency: 68.6 µM (active)
[11]
  Potency: inactive
[12]
  Potency: inactive
[6]
  Potency: 35.6 µM (active)
[7]
  Potency: 35.6 µM (active)
[9]
  Potency: 24.5 µM (active)

## C/C=C/C=C/CCCCCCCO
[1]
  Potency: inactive
[3]
  Potency: inactive
[4]
  outcome: inactive
[12]
  Potency: 61.1 µM (active)
[6]
  Potency: 25.2 µM (active)
[7]
  Potency: 7.1 µM (active)
[10]
  Potency: 15.9 µM (active)

## CN(C)CCOC1=Cc2ccccc2Sc2ccc(Cl)cc21
[1]
  Potency: inactive
[4]
  outcome: inactive
[11]
  Potency: inactive
[12]
  Potency: inactive
[5]
  Potency: 4.36 µM (active)
[6]
  Potency: inactive
[7]
  Potency: inactive
[8]
  Potency: 18.2 µM (active)

## CC1=C(/C=C/C(C)=C\C=C\C(C)=C\C(=O)O)C(C)(C)CCC1
[1]
  Potency: inactive
[3]
  Potency: inactive
[4]
  outcome: inactive
[12]
  Potency: 54.5 µM (active)
[6]
  Potency: 35.6 µM (active)
[8]
  Potency: inactive
[10]
  Potency: 22.4 µM (active)

## CCOC(=O)N1CCC(n2c(=O)[nH]c3cc(Cl)ccc32)CC1
[1]
  Potency: inactive
[3]
  Potency: inactive
[4]
  outcome: inactive
[12]
  Potency: inactive
[5]
  Potency: inactive
[6]
  Potency: 9.77 µM (active)
[7]
  Potency: 9.77 µM (active)
[9]
  Potency: inactive
[10]
  Potency: inactive

## CCC(=O)OC/C=C/c1ccccc1
[2]
  Potency: inactive
[3]
  Potency: inactive
[13]
  Potency: inactive
[4]
  outcome: inactive
[11]
  Potency: inactive
[12]
  Potency: inactive
[5]
  Potency: inactive
[6]
  Potency: 35.6 µM (active) and 71 µM (active)
[7]
  Potency: 39.9 µM (active)
[8]
  Potency: 63.3 µM (active)
[9]
  Potency: inactive
[10]
  Potency: inactive

## Cc1nc2ccccc2s1
[2]
  Potency: inactive
[3]
  Potency: inactive
[13]
  Potency: inactive
[4]
  outcome: inactive
[11]
  Potency: inactive
[12]
  Potency: inactive
[5]
  Potency: inactive
[6]
  Potency: 80.2 µM (active)
[7]
  Potency: inactive
[9]
  Potency: inactive
[10]
  Potency: inactive

## CC(C)CCCC(=O)O
[2]
  Potency: inactive
[3]
  Potency: inactive
[13]
  Potency: inactive
[4]
  outcome: inactive
[11]
  Potency: inactive
[12]
  Potency: inactive
[5]
  Potency: inactive
[6]
  Potency: inactive
[7]
  Potency: inactive
[8]
  Potency: inactive
[9]
  Potency: inactive
[10]
  Potency: inactive

## CC[C@@H]([C@H](C)O)n1ncn(-c2ccc(N3CCN(c4ccc(OC[C@@H]5CO[C@@](Cn6cncn6)(c6ccc(F)cc6F)C5)cc4)CC3)cc2)c1=O
[1]
  Potency: inactive
[13]
  Potency: 7.5 µM (active)
[4]
  outcome: inactive
[12]
  Potency: 10.6 µM (active)
[8]
  Potency: inactive

## CC(C)C(OC(=O)c1ccccc1)C(C)(C)COC(=O)c1ccccc1 (stereo not drawn)
[2]
  Potency: inactive
[3]
  Potency: inactive
[13]
  Potency: inactive
[4]
  outcome: inactive
[11]
  Potency: inactive
[5]
  Potency: inactive
[6]
  Potency: 6.33 µM (active)
[7]
  Potency: 2 µM (active)
[8]
  Potency: 35.6 µM (active)
[10]
  Potency: inactive

## Oc1cc(O)c(Cl)cc1Cl
[2]
  Potency: inactive
[3]
  Potency: inactive
[13]
  Potency: inactive
[4]
  outcome: inactive
[11]
  Potency: inactive
[12]
  Potency: inactive
[6]
  Potency: inactive
[7]
  Potency: 40.9 µM (active)
[8]
  Potency: 18.3 µM (active)
[9]
  Potency: inactive
[10]
  Potency: 36.5 µM (active)

## O=C1OCCN1/N=C/c1ccc([N+](=O)[O-])o1
[1]
  Potency: inactive
[3]
  Potency: inactive
[11]
  Potency: inactive
[12]
  Potency: inactive
[14]
  max activation: -6.39%
[16]
  Potency: inactive
